From PubChem BioAssay AID1159580 (chemical genetic matrix, 2015)
Where “and” joins values, the source holds several entries; their conditions need not be identical. Equal values may be shown once. The campaign covered roughly 5,500 compounds. About 2,000 (36%) were called active. Another 18% or so got no clear call; they are omitted. Cut-off read from the data, not from the text of the source: active = normalized growth mostly below about 0.91 (no sharp cut-off); inconclusive = no clear call, values can overlap the other calls; inactive = mostly above about 0.92. The list shows a part of the results.

Test: chemical genetic growth profiling, strain panel (AID 1159580);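 note: tested at 20 µM; growth read once vehicle control cultures reached saturation at 30 °C; 1 = growth at the plate median or of vehicle wells; lower values mean less growth of the strain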
Conditions: S. cerevisiae deletion strains, growth OD

Measured: normalized growth

C[C@@H](CO)NC(=O)C1C=C2c3cccc4[nH]cc(c34)C[C@H]2N(C)C1 (stereo partly specified)
inactive: locus YAL013W, strain DEP1, hits give low values 1.02 | locus YAL021C, strain ccr4, hits give low values 1.01 | locus YAL026C, strain drs2, hits give low values 0.989 | locus YAL030W, strain snc1, hits give low values 1.03 | locus YBL061C, strain skt5, hits give low values 1.02 | locus YBR009C, strain hhf1, hits give low values 0.979 | locus YBR021W, strain FUR4, hits give low values 0.963 | locus YBR023C, strain chs3, hits give low values 1.01 | locus YBR171W, strain sec66, hits give low values 1.02 | locus YBR229C, strain ROT2, hits give low values 0.997 | locus YBR231C, strain swc5, hits give low values 1.02 | locus YBR279W, strain paf1, hits give low values 1 | locus YCL011C, strain gbp2, hits give low values 0.991 | locus YCL016C, strain dcc1, hits give low values 0.955 | locus YCL029C, strain bik1, hits give low values 0.986 | locus YCL069W, strain vba3, hits give low values 1.01 | locus YCR088W, strain abp1, hits give low values 1.01 | locus YDL005C, strain med2, hits give low values 1.02 | locus YDL035C, strain GPR1, hits give low values 1.03 | locus YDL040C, strain nat1, hits give low values 1.01 | locus YDL074C, strain BRE1, hits give low values 1.08 | locus YDL101C, strain DUN1, hits give low values 0.996 | locus YDL134C, strain PPH21, hits give low values 0.995 | locus YDL185W, strain tfp1, hits give low values 0.983 | locus YDL192W, strain arf1, hits give low values 0.994 | locus YDR001C, strain nth1, hits give low values 1 | locus YDR069C, strain doa4, hits give low values 1.04 | locus YDR101C, strain arx1, hits give low values 0.997 | locus YDR137W, strain rgp1, hits give low values 0.984 | locus YDR150W, strain NUM1, hits give low values 0.987 | locus YDR159W, strain sac3, hits give low values 0.937 | locus YDR162C, strain NBP2, hits give low values 1.02 | locus YDR195W, strain ref2 1.01 | locus YDR297W, strain sur2, hits give low values 1.03 | locus YDR318W, strain mcm21, hits give low values 0.994 | locus YDR334W, strain swr1, hits give low values 1 | locus YDR335W, strain msn5, hits give low values 1.01 | locus YDR388W, hits give low values 0.998 | locus YDR392W, strain spt3, hits give low values 0.942 | locus YDR502C, strain sam2, hits give low values 0.996 | locus YEL003W, strain gim4, hits give low values 1.03 | locus YEL037C, strain rad23, hits give low values 1.01 | locus YEL061C, strain CIN8 (second series), hits give low values 1 | locus YEL061C, strain CIN8, hits give low values 1.01 | locus YER015W, strain faa2, hits give low values 1.01 | locus YER016W, strain bim1, hits give low values 0.994 | locus YER110C, hits give low values 0.99 | locus YER111C, strain swi4, hits give low values 1 | locus YER155C, strain BEM2 (second series), hits give low values 1.08 | locus YER155C, strain BEM2, hits give low values 1 | locus YER167W, strain BCK2, hits give low values 0.99 | locus YFR010W, strain ubp6, hits give low values 1.01 | locus YGL078C, strain dbp3, hits give low values 0.995 | locus YGL086W, strain mad1, hits give low values 0.987 | locus YGL167C, strain pmr1, hits give low values 1.03 | locus YGL173C, strain kem1, hits give low values 1.04 | locus YGL227W, strain vid30, hits give low values 1.01 | locus YGL240W, strain doc1, hits give low values 1.04 | locus YGL248W, strain PDE1, hits give low values 0.993 | locus YGL253W, strain hxk2, hits give low values 0.985 | locus YGR078C, strain PAC10, hits give low values 1.03 | locus YGR135W, strain pre9, hits give low values 1.01 | locus YGR229C, strain SMI1, hits give low values 1.06 | locus YGR252W, strain gcn5, hits give low values 0.977 | locus YHR013C, strain ard1, hits give low values 1 | locus YHR027C, strain rpn1, hits give low values 1.01 | locus YHR030C, strain SLT2, hits give low values 0.991 and 1.04 | locus YHR079C, strain IRE1 (second series), hits give low values 0.991 | locus YHR079C, strain IRE1, hits give low values 1.04 | locus YHR094C, strain hxt1, hits give low values 0.991 | locus YHR129C, strain ARP1, hits give low values 0.999 | locus YHR142W, strain chs7, hits give low values 0.99 | locus YHR200W, strain rpn10, hits give low values 0.988 | locus YIL066C, strain RNR3, hits give low values 1 | locus YIL073C, strain SPO22, hits give low values 0.949 | locus YIL125W, strain kgd1, hits give low values 0.99 | locus YIR030C, strain dcg1, hits give low values 0.994 | locus YJL092W, strain hpr5, hits give low values 1.03 | locus YJL095W, strain BCK1 (second series), hits give low values 1.03 | locus YJL095W, strain BCK1, hits give low values 1.05 and 1.04 | locus YJL115W, strain asf1, hits give low values 1.01 | locus YJL129C, strain trk1, hits give low values 1.02 | locus YJL134W, strain LCB3, hits give low values 0.997 | locus YJL154C, strain vps35, hits give low values 1.01 | locus YJL164C, strain tpk1, hits give low values 0.989 | locus YJL166W, strain qcr8, hits give low values 1.03 | locus YJL168C, strain set2, hits give low values 0.998 | locus YJL187C, strain SWE1 (second series), hits give low values 1 | locus YJL187C, strain SWE1, hits give low values 1.02 | locus YJR043C, strain POL32, hits give low values 0.995 | locus YJR066W, strain TOR1, hits give low values 1.01
